BAZ2B block: qHTS Assay for Inhibitors of BAZ2B; 4.4% of 360,000 active; Potency, µM (top dose mostly 114 µM), inactives show at the top dose activity change, negative = inhibition, usual class: inhibitors; AID 504333, 2011; AlphaScreen BAZ2B-H3K14Ac peptide displacement; further: on the % scale 0 is the no-effect control and ±100 the full control effect; nearly all actives have a fitted effect of over 60% in size
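BAZ2B (50 nM) with biotin-H3(5-23)K14Ac peptide (50 nM) in PBS pH 7.4, 0.01% Tween-20, preformed 30 min, then compound 30 min at room temperature; top concentration 110uM. AlphaScreen streptavidin donor/nickel chelate acceptor beads (10 ug/mL final), 20 min dark, signal read.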
G9a block: qHTS Assay for Inhibitors of Histone Lysine Methyltransferase G9a; 8.8% of 350,000 active; Potency, µM (doses to about 102 µM), without a hit: at the top dose activity, negative = inhibition, hits mostly inhibitors; Histone-lysine N-methyltransferase EHMT2 (Homo sapiens), Q96KQ7; G9a H3K9 monomethylation, AlphaScreen, 2 h; AID 504332, 2011; further: on the % scale 0 is the no-effect control and ±100 the full control effect; nearly all actives have a fitted effect of over 75% in size
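G9a (20 nM) was preincubated 15 min with compound, then reacted 2 h at room temperature with 500 nM biotin-H3K9 peptide and 20 µM SAM. Monomethyl-H3K9 detected by AlphaScreen using anti-H3K9me1 antibody.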
PLK1 PBD inh: qHTS for Inhibitors of PLK1-PDB (polo-like kinase 1 - polo-box domain): Primary Screen; Serine/threonine-protein kinase PLK1 (Homo sapiens), P53350; Plk1 PBD binding of FITC phosphopeptide, fluorescence polarization; Potency, µM, inactives show max response, negative = inhibition, usual class: inhibitors; 2.8% of 360,000 active; AID 720504, 2013; further: series mostly up to about 57 µM; on the % scale 0 is the no-effect control and ±100 the full control effect; nearly all actives have a fitted effect of over 65% in size
JMJD2A Tudor inh: qHTS Assay for Inhibitors of JMJD2A-Tudor Domain. AlphaScreen JMJD2A-Tudor / H3K4me3 peptide binding. AID 504339, 2011. Lysine-specific demethylase 4A (Homo sapiens), O75164. 4.4% of 390,000 active. Potency, µM (top dose mostly 114 µM), without a hit: at the top dose activity change, negative = inhibition, hits mostly inhibitors; further: on the % scale 0 is the no-effect control and ±100 the full control effect; nearly all actives have a fitted effect of over 50% in size
Target sequence (O75164 whole entry, looked up, the tested form may be a part): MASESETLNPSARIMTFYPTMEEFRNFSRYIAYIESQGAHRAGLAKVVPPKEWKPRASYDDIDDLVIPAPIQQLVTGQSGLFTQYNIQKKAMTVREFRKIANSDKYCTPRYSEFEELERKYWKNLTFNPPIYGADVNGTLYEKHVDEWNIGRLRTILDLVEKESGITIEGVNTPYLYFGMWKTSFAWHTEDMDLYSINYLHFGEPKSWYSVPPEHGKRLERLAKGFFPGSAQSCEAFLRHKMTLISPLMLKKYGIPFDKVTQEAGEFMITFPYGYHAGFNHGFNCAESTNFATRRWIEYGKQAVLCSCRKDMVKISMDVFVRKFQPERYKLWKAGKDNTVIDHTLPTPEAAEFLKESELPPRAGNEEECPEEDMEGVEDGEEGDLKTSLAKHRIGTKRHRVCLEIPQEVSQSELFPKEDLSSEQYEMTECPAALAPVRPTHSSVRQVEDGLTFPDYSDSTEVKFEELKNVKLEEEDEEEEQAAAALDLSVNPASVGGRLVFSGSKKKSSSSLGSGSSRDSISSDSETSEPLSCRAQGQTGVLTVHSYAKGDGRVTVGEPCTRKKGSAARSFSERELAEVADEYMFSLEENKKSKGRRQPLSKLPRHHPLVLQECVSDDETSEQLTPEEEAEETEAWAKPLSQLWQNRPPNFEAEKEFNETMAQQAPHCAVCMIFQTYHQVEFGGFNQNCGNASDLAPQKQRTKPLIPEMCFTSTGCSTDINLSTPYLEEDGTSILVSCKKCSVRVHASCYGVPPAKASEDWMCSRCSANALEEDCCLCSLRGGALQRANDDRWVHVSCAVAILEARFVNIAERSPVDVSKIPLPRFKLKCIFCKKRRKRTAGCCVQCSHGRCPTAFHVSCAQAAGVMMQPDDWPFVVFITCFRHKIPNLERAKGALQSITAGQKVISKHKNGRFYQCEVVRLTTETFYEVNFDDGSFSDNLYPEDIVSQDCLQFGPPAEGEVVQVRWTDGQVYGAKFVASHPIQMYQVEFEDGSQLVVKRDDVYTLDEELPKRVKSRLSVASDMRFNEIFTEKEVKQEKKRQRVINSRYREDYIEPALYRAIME
HP1b binding inh: HTS for Inhibitors of HP1-beta Chromodomain Interactions with Methylated Histone Tails; Chromobox protein homolog 1 (Homo sapiens), P83916; AlphaScreen HP1-beta / biotin-H3K9me3 peptide binding; Potency, µM (highest dose often 114 µM), for inactives: at the highest dose activity change, negative = inhibition, hits mostly inhibitors; 0.56% of 390,000 active; AID 540317, 2011; further: nearly all actives have a fitted effect of over 70% in size
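Compound inhibition of the preformed complex between 50 nM HP1-beta and 50 nM biotinylated H3K9me3 peptide was read by AlphaScreen. Buffer was PBS pH 7.4 with 0.01% Tween-20. Incubations ran 30 min at room temperature, with 10 ug/mL donor/acceptor beads.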
Sfp PPTase inh: qHTS Assay for Inhibitors of Bacillus subtilis Sfp phosphopantetheinyl transferase (PPTase); Biochemical Sfp PPTase activity, qHTS; Potency, µM, inactives show largest response in the series, negative = inhibition, most hits filed as inhibitors; 3.5% of 310,000 active; 4'-phosphopantetheinyl transferase ffp (Bacillus subtilis), Q9F4F7;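 further: the enzyme is Sfp with the accession as filed and its product quenches rhodamine fluorescence; 0% = enzyme reaction without inhibitor and -100% = no enzyme wells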
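Step 1, compound plus 15 nM Sfp-PPTase, 15 min, room temperature. Step 2, add rhodamine-CoA (5 uM) and BHQ-2-YbbR (12.5 uM). Step 3, read 525/598 nm fluorescence at 0 and 30 min.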
Numbers without * were called inactive; ? = inconclusive; . = no result given; [ ] = another dose, or the depositor's remark. The list is not random: actives were taken first. Their share in the collection is about 12%. The call rests on the fitted dose curve; in most records, active means well fitted curve in the direction sought with a large enough effect; inconclusive means small, poorly fitted or top-dose-only effect, or another doubt; inactive means no such curve, though single readings can be large; an effect the other way counts as inactive or inconclusive. Potency means the concentration at half of the fitted maximal effect.

SMILES	BAZ2B block	G9a block	PLK1 PBD inh	JMJD2A Tudor inh	HP1b binding inh	Sfp PPTase inh
CC(C)(C)n1nnnc1C(c1cccs1)N1CCN(c2ccccc2)CC1 (stereo not given)	-5.7%	-9.7%	4.8%	-19.7%[57.1 µM]	9.1%	6.3%
CCNc1ccc(S(=O)(=O)N(C)C)cc1NCC(=O)Nc1ccc(F)c(Cl)c1	?	50.1µM*	-4.3%	?	?	-1.9%
Cc1nn(-c2ccccc2)c(N)c1N=O	-14.5%	11.2%	-5.8%	-14.0%	26.5%	5.4%
COc1ccc(CN(C)c2ccc(-c3nc(-c4ccccc4)no3)cc2[N+](=O)[O-])cc1	-9.5%	-35.4%[59 µM]	.	-10.3%	36.2%	.
Cc1ccc(C)c(S(=O)(=O)N2CCCCC2CCNC(=O)C(=O)NCc2ccccc2)c1 (stereo not given)	-6.7%	-0.9%	-9.0%	-7.6%	-1.0%	.
CCc1cc(=O)oc2cc(C)c3c(-c4ccc(F)cc4)coc3c12	-1.8%	-4.4%[59 µM]	.	-1.4%	6.6%	.
Cc1c(NC(=O)Nc2cc(Cl)ccc2Cl)c(=O)n(-c2ccccc2)n1C	-2.1%	?	-13.8%	-13.9%	23.0%	16.1%
Cc1ccc(OCc2cc(C(=O)N3CCN(CC(=O)NC(C)C)CC3)no2)cn1	1.4%	19.6%	26.7µM*	-21.6%	10.1%	15.4%
CN(CCOc1ccccc1)C(=O)c1ccc(F)c(S(=O)(=O)N2CCOCC2)c1	3.0%	-6.3%	2.3%	-9.5%	29.9%	.
CC1CCN(S(=O)(=O)c2ccc(C(=O)OC(C)C(=O)NC3CCCCC3C)cc2)CC1 (stereo not given)	-10.0%	31.6µM*	-1.0%	-7.4%	20.4%	5.7%
CC(=O)c1nc(N2C(=O)CC(Cc3cc(C)cc(C)c3)C2=O)sc1C (stereo not given)	-26.2%	44.7µM*	-13.1%	-13.6%	22.3%	25.0%
COc1ccc(-n2cc(CNCC3CCOCC3)c(-c3cccc(F)c3)n2)cc1	-8.7%	-2.7%	2.7%	-4.8%	60.7%	7.9%
COc1ccc(CN2COc3ccc4c(-c5ccccc5)cc(=O)oc4c3C2)cc1OC	0.1%	9.5%[59 µM]	.	-17.0%	21.6%	.
COC(=O)c1c(NC(=O)C(C)(C)C)sc2c1C(C(=O)OC)CC2 (stereo not given)	0.9%	17.0%	-9.8%	-10.4%	41.9%	-11.7%
O=S(=O)(Nc1nc2ccccc2nc1Nc1ccc2c(c1)OCCO2)c1cccs1	50.1µM*	?	-19.5%	?	-12.5%	-2.1%
COc1ccc(C(=O)Nc2ccc3c(c2)OCO3)cc1S(=O)(=O)N1CCOCC1	.	.	7.9%	.	.	.
CCC(Sc1nc2ncccc2[nH]1)C(=O)Nc1cccc(OC)c1 (stereo not given)	-1.5%	-33.4%[59 µM]	.	0.3%	46.1%	.
COc1ccc(-c2nc3sc(CCNC(=O)C(=O)Nc4c(C)cccc4C)c(C)n3n2)cc1	-1.8%	-1.6%[59 µM]	.	-10.7%	44.0%	.
N#Cc1ccccc1NC(=O)C(=O)NCCc1csc(-c2ccc(F)cc2)n1	14.3%	16.1%[12.7 µM]	.	-11.8%	21.0%[57 µM]	.
CCNC(=O)c1ccc(CSc2ccc(Cl)cc2)cc1	7.8%	6.3%[59 µM]	26.7µM*	?	0.7%	18.4%
Cn1c(=O)n(C)c2cc(N3CCOCC3)c(NS(=O)(=O)c3cccc(C#N)c3)cc21	22.4µM*	6.31µM*	.	50.1µM*	?	.
O=C(COc1ccccc1Cl)NCC1(N2CCOCC2)CCCCC1	-11.3%	-3.6%[59 µM]	.	-16.9%	50.2%	.
O=C(COc1ccccc1)Nc1ccc(S(=O)(=O)NCc2ccco2)cc1	?	50.1µM*	-12.3%	50.1µM*	-15.5%	-7.1%
O=C(CCNC(=O)c1ccc([N+](=O)[O-])cc1)Nc1cccc(S(=O)(=O)N2CCCCCC2)c1	56.2µM*	-8.1%[2.33 µM]	-8.6%	-29.2%	3.8%	.
Cc1ccc(NC(=O)CN2C(=O)S/C(=C/c3ccc(-c4cc(C(=O)O)ccc4C)o3)C2=O)cc1C	11.2µM*	3.55µM*	?	11.2µM*	-67.8%	56.2µM*
SMILES	BAZ2B block	G9a block	PLK1 PBD inh	JMJD2A Tudor inh	HP1b binding inh	Sfp PPTase inh
COc1ccc(-c2cn(-c3ccccc3)c(=S)[nH]2)cc1OC	?	8.91µM*	21.2µM*	-33.1%	-6.0%	?
Cc1cccc(NC(=O)/C(C#N)=C/c2ccc(C)o2)c1	-9.7%	-2.4%[59 µM]	.	-14.1%	26.5%	.
CN(C)C(=C(C#N)C#N)N1CCN(c2ccc(Cl)c(Cl)c2)CC1	-0.2%	17.9%	0.6%	-17.1%	22.1%	-3.3%
COc1ccc(CCNC(=O)CC(c2ccccc2)c2cc(C)ccc2O)cc1OC (stereo not given)	-9.1%	1.2%[2.33 µM]	-3.7%	-32.1%	2.5%	1.3%
Cc1ccc(C(=O)NNC(=O)CSc2nc(N)cc(N)n2)cc1	3.4%	-7.2%[59 µM]	26.7µM*	-17.0%[57.1 µM]	?	31.6µM*
COc1ccc(NC(=O)COc2coc(CN3c4ccccc4CC3C)cc2=O)cc1 (stereo not given)	3.0%	5.1%[0.501 µM]	-1.4%	-17.1%	29.3%	.
CC(=O)C(=Nc1ccccc1Cl)NNc1ccc(Cl)cc1	28.2µM*	7.94µM*	-1.8%	31.6µM*	50.1µM*	-14.7%
COC(=O)c1cccnc1SCc1ccccc1	105.9%	22.7%[59 µM]	-11.0%	122.7%	134.9%	-0.5%
CCc1noc(C)c1C(=O)N1CC(C)SC1=Nc1ccc(Cl)cc1 (stereo not given)	6.1%	9.8%[12.7 µM]	-9.1%	31.6%	62.6%	.
CC(Sc1nnc(Cc2ccccc2)o1)C(=O)Nc1ccccc1[N+](=O)[O-] (stereo not given)	-18.9%	17.4%[12.7 µM]	-5.6%	-13.5%	48.4%	.
C/C(=N\NC(=O)CCCNc1ccc(C)cc1)c1ccccn1	56.2µM*	15.8µM*	-2.8%	?	7.4%	-3.9%
CCOc1ccc(C2=NC(c3cccs3)=Nc3ccc(CC)cc3N2)cc1OCC	10µM*	10µM*	.	25.1µM*	?	.
CC(C)c1ccc(NC2CCCN(C(=O)c3ccnc(Cl)c3)C2)cc1 (stereo not given)	?	25.1µM*	-8.9%	-31.7%	24.4%	14.4%
C=CCNC(=O)c1oc2ccc(S(=O)(=O)N(CC)CC)cc2c1C	-28.7%	?	9.47µM*	-15.5%	26.0%	3.0%
O=C(CSc1cccc(C(F)(F)F)c1)NC(=O)NCc1ccco1	50.1µM*	11.1%[59 µM]	-26.9%	79.4µM*	-0.6%	-20.7%
CCN(CC)CCNCc1cc(Br)ccc1OCC(=O)NCc1ccccc1	?	-43.2%[59 µM]	-10.4%	-13.7%	37.9%	-27.9%
COc1ccccc1CN1CCC2(CC1)CCN(C(=O)c1cccc(F)c1)CC2	.	-5.3%[12.7 µM]	.	.	.	23.8%
